In ChEMBL document CHEMBL3433997, “St. Jude Leishmania screening dataset” (2016):

target: Glucose transporter (Leishmania mexicana) (UniProt O61059); test: ST_JUDE_LEISH: Cytotoxicity at 2uM final concentration against transgenic Leishmania Mexicana promastigotes LmGT2 that are glucose transport deficient and complemented with the L. Mexicana glucose transporter 2. Activity is measured by DNA content using SYBR green in vitro; format: functional

| SMILES | inhibition [%] |
| --- | --- |
| O=C(Nc1ccc(Cl)cc1)c1cccc(CN2CCCN(Cc3cccc(O)c3)CC2)c1 | 0.01 |
| CN1CCN(CCCN(Cc2csc(-c3ccc(CNCc4ccccc4)cc3)n2)S(=O)(=O)c2ccccc2Cl)CC1 | 2.9 |
| O=C(Nc1cccc(-c2nn3ccccc3c2-c2ccnc(Nc3ccc(Cc4ccncc4)cc3)n2)c1)c1c(F)cccc1F | 13.2 |
| COc1ccc(C=NNc2nc(O)cc(-c3ccccc3)n2)cc1OC | -1.28 |
| Fc1ccc2[nH]c(-c3cccc(-c4cccc(CNCCN5CCNCC5)c4)c3)nc2c1 | 0.88 |
| Cc1nc(Nc2ccc(F)cc2)nc(N2CCc3ccccc3[C@@H]2C)c1C | 1.46 |
| CCOc1ccc2[nH]c(C)cc(=NN=Cc3cccc(F)c3)c2c1 | 0.95 |
| O=C(CN1CCN(C(C(=O)Nc2cc(C(F)(F)F)ccc2Cl)c2ccccc2)CC1)NC1CC1 (stereo not given) | 3.2 |
| Oc1ccc(Cc2ccccc2)cc1CNC1CCCCC1 | 1.87 |
| COc1ccc2[nH]ccc(=NN=Cc3ccncc3)c2c1 | 3.39 |
| O=C(Nc1ccc(-c2cccc(-c3nc4cc(C(F)(F)F)ccc4[nH]3)c2)cc1)c1ccncc1 | 1.87 |
| CN(C)c1ccnc2ccc(NC(=O)Nc3ccnc4ccccc34)cc12 | 1.09 |
| O=c1nc(NCCCNCc2cc3c(Cl)cc(Cl)cc3[nH]2)[nH]c2ccsc12 | 83.9 |
| Cc1oc(-c2ccc(Cl)cc2)cc1C(=O)NCCC1CCN(CCCCCNC(=O)/C=C/c2ccc(Cl)c(Cl)c2)CC1 | -2.41 |
| N=C(N)Nc1nc(CCCCCCCCc2csc(NC(=N)N)n2)cs1 | 1.03 |
| CCN1CCC(N(Cc2ccc(-c3ccc(C(F)(F)F)cc3)cc2)C(=O)CCCCn2c(CCc3cccc(F)c3F)nc(=O)c3ccccc32)CC1 | -0.6 |
| COc1ccc2ncc(F)c(CCN3CC[C@@H](CNCc4ccc5c(c4C)OCCO5)C3)c2n1 | 52.1 |
| CCOc1cc(C)ccc1C1CCN(CCCCNC(=O)c2nc(-c3ccc(C(F)(F)F)cc3)[nH]c2C)CC1 | -0.05 |
| Cc1ccc(C2CCN(CCCCNC(=O)c3ccc(NC(=O)c4ccc(Cl)cc4)cc3)CC2)c(OCC(F)(F)F)c1 | 0.66 |
| CCOc1ccc2c(c1)OC(c1ccccc1)(C(F)(F)F)NC2=O (stereo not given) | 1.65 |

| SMILES | inhibition [%] |
| --- | --- |
| CCN(CC)CCN(Cc1ccc(-c2ccc(C(F)(F)F)cc2)cc1)C(=O)Cn1c(CCc2ccc(F)c(F)c2F)nc(=O)c2ccc(F)cc21 | -0.03 |
| COc1ccc2[nH]c(/C=C/c3cccc4ccc(C)nc34)nc2c1 | 0.69 |
| O=C(Nc1ccccc1)Nc1cccc(-c2cc(CNCCc3ccccc3)sc2-c2ccncc2)c1 | 4.67 |
| N[C@@H](CCNCc1ccc(-c2cccnc2)cc1)Cc1ccc(F)c(F)c1 | 0.4 |
| Oc1ccc(CN2CCC(NCc3cccc(C(F)(F)F)c3)CC2)cc1 | 13.7 |
| Fc1cccc2sc(Nc3nc(-c4ccccn4)cs3)nc12 | -5.6 |
| CC(C)(CNC(=O)C1CCN(Cc2ccoc2)CC1)c1nc(-c2ccc(Cl)c(O)c2)c(-c2ccncc2)[nH]1 | -2.68 |
| Cc1sc(NC(=O)c2ccc([N+](=O)[O-])cc2Cl)c(C(N)=O)c1C | 2.74 |
| COc1cccc(-c2cc(C(F)(F)F)n3ncc(C(=O)Nc4cc(C)ccc4O)c3n2)c1 | 3.36 |
| CC(C)CC1(C(=O)OC(C)(C)C)CC(C(=O)OC(C)(C)C)C(c2cccs2)N1C(=O)c1ccc(C(C)(C)C)cc1 (stereo not given) | 2.67 |
| CCN(CC)CCN1C(=O)c2oc3ccc(Cl)cc3c(=O)c2C1c1ccc(SC)cc1 (stereo not given) | 8.97 |
| CC1(C)CC(NCCCCCCCOc2ccc(OCc3ccccc3)cc2)CC(C)(C)N1 | 55.4 |
| CC[C@H]1CN(Cc2ccccc2Br)CC[C@H]1CCCc1ccnc2ccc(O)cc12 | 2.43 |
| N#Cc1cccc(NC(=O)Nc2cccc(OC3CCN(Cc4ccccc4)CC3)c2)c1 | -0.29 |
| CCN(CC)CCN(CCCc1ccc(-c2ccc(C(F)(F)F)cc2)cc1)C(=O)Cn1c(CCc2cccc(F)c2F)nc(=O)c2ccccc21 | 2.33 |
| Brc1cccc(Nc2nccc(Nc3ccc(Oc4ccccc4)cc3)n2)c1 | -0.46 |
| c1ccc2[nH]c(-c3ccc(-c4ccc(CN5CCN(CCN6CCOCC6)CC5)cc4)s3)nc2c1 | 7.67 |
| COc1ccc(CN2CCCN(Cc3cccc(NC(=O)c4ccc(Cl)c(Cl)c4)c3)CC2)cc1 | 0.01 |
| Oc1cccc(Nc2ccnc3cc(-c4ccncc4)ccc23)c1 | 8.68 |
| CN(C)Cc1ccc(-c2cccc(NC(=O)c3ccc(Cl)cc3)c2)cc1 | 0.23 |
